# Assay results reported in the supplement of paper PMC9334596.
# Values joined by “and” are separate entries in the source; they are usually repeats but may differ in a detail not shown here. Identical values can stand only once. The full ranking holds about 5,300 compounds; the median of “PER2::LUC luminescence relative to vehicle control” is about 0.96, and the highest 2% start at about 1.3. The entries come from a sample that favours the highest values as a whole.
# System: mPer2Luc MEF
# Experiment: PER2::LUC luminescence relative to vehicle control (fold of vehicle); higher = higher PER2::LUC reporter signal
# Conditions: 10 µM
# Summary of the method: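 Mouse embryonic fibroblasts carrying the mPer2Luc reporter were seeded at ~3000 cells per well in 384-well plates, 48 h before compounds from commercial libraries were added at 10 μM. Cells were grown in DMEM with 10% FBS at 37 °C and 5% CO2. Luminescence was read with the ONE-Glo luciferase assay system 24 h and 30 h after treatment, followed by an alamarBlue viability assay. The value is PER2::LUC luminescence as fold of vehicle control.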
Structure (SMILES),PER2::LUC luminescence (time after treatment 24 h),PER2::LUC luminescence (time after treatment 30 h)
CCN(CC)CCOc1ccc(Cc2ccccc2)cc1,0.811,0.893
Cc1ccc(O)c(N=Nc2ccccc2)n1,1.05,0.998
CCCC(C(=O)O)c1c(C)nc2ccc(Cl)cc2c1-c1ccccc1 (stereo unspecified),1.02,0.957
Cc1ccc(NC(=O)Nc2cc(-c3ccccc3-c3nn[nH]n3)ccc2N(CC(C)C)CC(C)C)cc1,0.966,0.93
COc1ccccc1O,0.97,0.878
O=c1c(-c2ccc(O)cc2)coc2cc(O[C@@H]3O[C@H](CO)[C@@H](O)[C@H](O)[C@H]3O)cc(O)c12,1.3,1.32
Cc1cc(OCc2nc(-c3ccccc3Cl)cs2)ccc1CCC(=O)O,1.11,1.28
CCCC1(C)C(C#N)(C#N)C1(C#N)C#N,1.15,1.04
COC(=O)CNC(=O)C(=O)OC,0.922,0.99
COc1cc(-c2coc3cc(O[C@@H]4O[C@H](CO)[C@@H](O)[C@H](O)[C@H]4O)c(OC)c(O)c3c2=O)cc(O)c1OC,0.773,1.31
CCCCN(CCCC)S(=O)(=O)c1ccc(C(=O)O)cc1,0.899,1.04
CC(=O)OCC(=O)[C@@]12OC3(CCCC3)O[C@@H]1C[C@H]1[C@@H]3CCC4=CC(=O)C=C[C@]4(C)[C@@]3(F)[C@@H](O)C[C@@]12C,0.828,1.13
COc1cc(OC)cc(C(=O)Nc2ccc(Cl)c(-c3nc4ccc(N(C)C)cc4[nH]3)c2)c1,0.977,1.35
O=C(O)CCC/C=C\C/C=C\C/C=C\C/C=C\CCCCCO,0.987,0.936
CC[C@H](C)[C@@H]([C@@H](CC(=O)N1CCC[C@H]1[C@H](OC)[C@@H](C)C(=O)N[C@@H](Cc1ccccc1)c1nccs1)OC)N(C)C(=O)[C@@H](NC(=O)[C@@H](NC)C(C)C)C(C)C,0.338,0.385
O=C(Nc1nc2ccccc2n1CCN1CCOCC1)c1cccc([N+](=O)[O-])c1,1.36,1.18
CCCOc1ccc(C(=O)OCCN(CC)CC)cc1N,1.03,0.962
CCN1C[C@H](C)n2c(c(O)c3c(=O)n(Cc4ccc(F)c(Cl)c4)nc(C(=O)NC)c32)C1=O,1.29,1.16
COc1cnc(NS(=O)(=O)c2ccc(N)cc2)nc1,0.926,1
CC[C@H](CC[C@@H](C)[C@H]1CC[C@H]2[C@@H]3CC=C4C[C@@H](OC(C)=O)CC[C@]4(C)[C@H]3CC[C@]12C)C(C)C,1.04,1.02
CCCN(CCc1cccs1)C1CCc2c(O)cccc2C1 (racemic),0.965,0.906
COc1ccc2cc([C@@H](C)C(=O)O)ccc2c1,1,1.05
CC(=O)c1ccc(S(=O)(=O)NC(=O)NC2CCCCC2)cc1,1.02,0.908
CC(C)CCC[C@@H](C)[C@H]1CC[C@H]2[C@@H]3CC=C4CC(=O)CC[C@]4(C)[C@H]3CC[C@]12C,1.42,1.09

Structure (SMILES),PER2::LUC luminescence (time after treatment 24 h),PER2::LUC luminescence (time after treatment 30 h)
CS(=O)(=O)c1cc(F)cc2c3c(n(Cc4ccc(Cl)cc4)c12)[C@@H](CC(=O)O)CC3,1.13,1.09
COc1ccc([C@@H](C)C(=O)c2ccc(O)cc2O)cc1,1.1,1.08
COc1cc2nccc(Oc3ccc(NC(=O)Nc4ccc(F)cc4F)c(F)c3)c2cc1OC,0.785,0.689
CN1CCCN=C1/C=C/c1cccs1,1.2 and 1.03,0.92 and 1.16
CON(Cc1ccc(F)cc1)C(=O)/C=C(\O)C(=O)O,0.942,0.968
CC(C(=O)O)c1ccc(CC2CCCC2=O)cc1 (stereo unspecified),0.779 and 1.02,1.36 and 1.08
Cc1cc(Br)c(O)c2ncccc12,1.19,0.958
CN(C/C=C/c1ccccc1)Cc1cccc2ccccc12,0.5,0.535
COc1cccc(-c2cc(=O)c3ccccc3o2)c1N,0.951,0.985
C=CCSSSCC=C,1.32,1.05
CC(=O)Oc1ccc(O)cc1,0.907,1.01
COc1cccc(-c2cc(=O)c3cc(OC)ccc3o2)c1,1.22,1.49
COC(=O)C(O)CCn1cnc2c(N)ncnc21 (stereo unspecified),0.95,0.999
O=C1/C(=C/c2cccs2)CCC/C1=C\c1cccs1,1.5,1.67
CC(=O)O[C@H]1CC[C@]2(C)C3CC[C@@]4(C)[C@H](C5CC(C6OC6(C)C)OC5O)CC[C@]4(C)C3=CC[C@H]2C1(C)C (stereo partly specified),1.14,1.08
CC(=O)Nc1ccc(OC(=O)c2ccccc2O)cc1,0.934,1.02
COc1ccc(-c2cc(=O)c3c(OC)c(OC)c(OC)cc3o2)cc1OC,0.736,0.843
CCCCC(CC)COC(=O)C(C#N)=C(c1ccccc1)c1ccccc1 (stereo unspecified),1.01 and 1.15,1.08 and 1.14
COc1c(O)c2c(=O)cc(OC)c3c4c(OC)cc(=O)c5c(O)c(OC)c6c(c(c1CC(C)=C6C(C)=O)c23)c54,0.779,0.948
CC(=O)Oc1ccccc1C(=O)Nc1ncc([N+](=O)[O-])s1,0.826,1.16
CC1=C(/C=C/C(C)=C/C=C/C(C)=C/C(=O)O)C(C)(C)CCC1O (stereo unspecified),0.928,1.06
Oc1nc2cc(Cl)c(Cl)cc2nc1O,0.684,0.69
CC1=CC(=O)C2=C(C)CC[C@@H]3[C@H](OC(=O)[C@H]3C)[C@@H]12,0.959,0.978
CC(C)C[C@H](NC(=O)[C@H](CCC(N)=O)NC(=O)[C@H](CCCCN)NC(=O)[C@H](CCC(N)=O)NC(=O)[C@@H](N)CCC(=O)O)C(=O)N[C@@H](CCC(N)=O)C(=O)O,1.03,0.938
